From paper PMC10726135, “HNF4α isoforms regulate the circadian balance between carbohydrate and lipid metabolism in the liver”
The full ranking holds about 18,000 sequences; the median of “log2 normalized intensity” is about 0.36, and the highest 2% start at about 7.3. The entries come from a sample that favours the highest values as a whole.

target: T1, HNF4alpha8 (COS-7 nuclear extract) (Homo sapiens, UniProt P41235-5 1-452); assay: protein-binding microarray; COS-7 nuclear extract on double-stranded Agilent 4x180k PBM; binding buffer, salt, pH and temperature not given in the material; high values mean tight binding; conditions: chain copies: 2; label: 3' end of strand 1 on the slide; dsDNA, one strand shown
T1 sequence: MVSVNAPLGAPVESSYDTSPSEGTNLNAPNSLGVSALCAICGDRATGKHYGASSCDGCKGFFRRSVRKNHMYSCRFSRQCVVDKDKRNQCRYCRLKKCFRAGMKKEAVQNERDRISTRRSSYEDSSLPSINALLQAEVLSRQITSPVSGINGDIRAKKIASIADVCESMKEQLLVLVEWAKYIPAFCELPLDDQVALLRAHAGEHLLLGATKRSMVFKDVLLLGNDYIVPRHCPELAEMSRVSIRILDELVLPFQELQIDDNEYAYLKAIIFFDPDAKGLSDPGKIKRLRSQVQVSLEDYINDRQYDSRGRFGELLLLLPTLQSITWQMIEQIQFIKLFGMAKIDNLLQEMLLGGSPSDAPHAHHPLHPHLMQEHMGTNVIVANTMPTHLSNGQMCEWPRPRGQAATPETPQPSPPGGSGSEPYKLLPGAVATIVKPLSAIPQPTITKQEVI
How it was run: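 Double-stranded oligonucleotides of ~60 nt, representing ~44,000 test sequences in quadruplicate, made up a custom Agilent SurePrint G3 4x180k array. Nuclear extracts from COS-7 cells transiently transfected by CaPO4 with a human HNF4α isoform expression vector were applied, and bound HNF4α was imaged at 2-µm resolution on an Agilent G2565CA scanner. Binding signal refers to the background-corrected, normalized gProcessedSignal output of Agilent software.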

Sequence	binding signal
TATCTGGTTCAAAGGTCATTTCTGCTTGCAGCCTAGGGAGATTAGAGTATCGGTCGA	6.43 log2 normalized intensity
TCTTTAAGGACCACATCAAAGGTCATCTCTGCCTAGGGAGATTAGAGTATCGGTCGA	5.09 log2 normalized intensity
TTTGGAATTCCCTGCAAGGACAAAGGTCATGCCTAGGGAGATTAGAGTATCGGTCGA	7.71 log2 normalized intensity
AGATCATCCTGCAGTTCCTGATCTTTGACCGCCTAGGGAGATTAGAGTATCGGTCGA	7.84 log2 normalized intensity
TGACTGGAGCAGAGCGATCAAAGGTCACAGGCCTAGGGAGATTAGAGTATCGGTCGA	7.44 log2 normalized intensity
GCCCTTTGCCCTTTGCCCAACCCTCTCCCAGCCTAGGGAGATTAGAGTATCGGTCGA	6.2 log2 normalized intensity
TTTATAATCCTAGCTTGGTTTTTCTGGGACGCCTAGGGAGATTAGAGTATCGGTCGA	0.942 log2 normalized intensity
TCTGGGATGTTGGGAGGAGTGGACTTTGATGCCTAGGGAGATTAGAGTATCGGTCGA	6.84 log2 normalized intensity
GCCACCCTCCTCTCTGGGTCAAAGGTCATCGCCTAGGGAGATTAGAGTATCGGTCGA	10.2 log2 normalized intensity
GGACTTGATCCATTCTACCCCTGTGGTTGAGCCTAGGGAGATTAGAGTATCGGTCGA	2.5 log2 normalized intensity
TTAACACAAGTTATTACCGTGATGTTCGTTGCCTAGGGAGATTAGAGTATCGGTCGA	1.14 log2 normalized intensity
GTAGTGGGGAGGGCATGGACTTTGGAATTAGCCTAGGGAGATTAGAGTATCGGTCGA	8.06 log2 normalized intensity
CAAATAAACCTTTGACCAATTGACCCTATCGCCTAGGGAGATTAGAGTATCGGTCGA	4.69 log2 normalized intensity
ATTGGGTCCACACATTCCTAGACCTTTGACGCCTAGGGAGATTAGAGTATCGGTCGA	3.87 log2 normalized intensity
TTTTAAGGTCTGGCATTCTTTTTGACCTTTGCCTAGGGAGATTAGAGTATCGGTCGA	8.23 log2 normalized intensity
GTTACCTTGGGGTCAAAGTACATCCCCTAAGCCTAGGGAGATTAGAGTATCGGTCGA	7.38 log2 normalized intensity
CCTTTCTACTGCCAGCCAGGGCCACCCATCGCCTAGGGAGATTAGAGTATCGGTCGA	0.592 log2 normalized intensity
GAAACCCTAAACCTGCAAACCTTTGACCTTGCCTAGGGAGATTAGAGTATCGGTCGA	5.96 log2 normalized intensity
TAGGTACTATTATTAGAGTCCCTTTTTTAGGCCTAGGGAGATTAGAGTATCGGTCGA	0.509 log2 normalized intensity
AATTCCAGTTTGGACTTTGATCCTGATGACGCCTAGGGAGATTAGAGTATCGGTCGA	10 log2 normalized intensity
TCTCTGGGTCAAAGGTCATCGCACCGGCAGGCCTAGGGAGATTAGAGTATCGGTCGA	7.54 log2 normalized intensity
ATTCTCTTATCTACTTTAAGATTTGACCCTGCCTAGGGAGATTAGAGTATCGGTCGA	5.76 log2 normalized intensity
AGTTCAATTTCCAACAAATGAAACTAAAGGGCCTAGGGAGATTAGAGTATCGGTCGA	-0.972 log2 normalized intensity
CCTGACCCCCAGTGGAATGTGCCCTTTGACGCCTAGGGAGATTAGAGTATCGGTCGA	5.75 log2 normalized intensity

Sequence	binding signal
ATTCATTCCCTAAGATTCTGGTCAAAGGTCGCCTAGGGAGATTAGAGTATCGGTCGA	7.83 log2 normalized intensity
CTGGGATGAGATACCCATTCACATGACCTTGCCTAGGGAGATTAGAGTATCGGTCGA	3.92 log2 normalized intensity
TACCCCTGTGGTTGACCTTTAGTCTCTAGCGCCTAGGGAGATTAGAGTATCGGTCGA	7.47 log2 normalized intensity
TTCGGGGCACTGCTCCCTGCCCCTACCCCCGCCTAGGGAGATTAGAGTATCGGTCGA	5.02 log2 normalized intensity
AACCAAGATAGTGACGGAGGTGACCTTTGGGCCTAGGGAGATTAGAGTATCGGTCGA	7.34 log2 normalized intensity
ATAGTTCAGCCATCAGGTAACATATTGTCCGCCTAGGGAGATTAGAGTATCGGTCGA	1.18 log2 normalized intensity
TGCTAAGTGCCATGTAATCAAACTGAACTTGCCTAGGGAGATTAGAGTATCGGTCGA	2.1 log2 normalized intensity
CTTTATACCTGTACGTTACTCTGTACCTCGGCCTAGGGAGATTAGAGTATCGGTCGA	1.8 log2 normalized intensity
TTGCCCCTTTGACCCTCGGGCCTCCCTAGAGCCTAGGGAGATTAGAGTATCGGTCGA	4.81 log2 normalized intensity
GGACTTCGAATGGTATGCTAGAGTACTTGGGCCTAGGGAGATTAGAGTATCGGTCGA	1.51 log2 normalized intensity
GTTATCACAGGCTTGGAATGTTTCTGTATCGCCTAGGGAGATTAGAGTATCGGTCGA	0.74 log2 normalized intensity
GAGCAGCACTTTTGGAGTTTGACCTGGAGCGCCTAGGGAGATTAGAGTATCGGTCGA	6.24 log2 normalized intensity
CGCTCTGAGTGACCTTTCACCCGCGCCCAGGCCTAGGGAGATTAGAGTATCGGTCGA	6.45 log2 normalized intensity
ATCGCCCTTTGAGGAGGCCTTTCCTGACCCGCCTAGGGAGATTAGAGTATCGGTCGA	3.43 log2 normalized intensity
TAGGGCCTTGCTATGGAGTGGACTTTGGCTGCCTAGGGAGATTAGAGTATCGGTCGA	7.22 log2 normalized intensity
AAATTATTACTCCCACCGTGTGTGCACTTTGCCTAGGGAGATTAGAGTATCGGTCGA	3.9 log2 normalized intensity
GCGCATCGGGCGCCAGCGCCCCCGTGTGGCGCCTAGGGAGATTAGAGTATCGGTCGA	1.2 log2 normalized intensity
AAAGATGTTTAAATAGTGATAATGGATGGCGCCTAGGGAGATTAGAGTATCGGTCGA	0.702 log2 normalized intensity
TGGCATCCCTGTGGTATTTGCTCTGTCATCGCCTAGGGAGATTAGAGTATCGGTCGA	1.39 log2 normalized intensity
CATAGCAAGAGTGACCTTTGCTCCAGTTCCGCCTAGGGAGATTAGAGTATCGGTCGA	8.19 log2 normalized intensity
CTTATCAGCAGCTGGGGTGACTGATTGGAGGCCTAGGGAGATTAGAGTATCGGTCGA	0.845 log2 normalized intensity
CCAGTTCTTTTGACCTTTGCCTCATTCTTAGCCTAGGGAGATTAGAGTATCGGTCGA	7.02 log2 normalized intensity
CTCTTTGGTGCAAAGGTCAGGACAAGGCTCGCCTAGGGAGATTAGAGTATCGGTCGA	4.73 log2 normalized intensity
